From paper PMC4336329 (PLoS ONE, 2015)
Among all 310,000 compounds or so, about 14,000 (4.5%) showed an effect of 50% or more. Effects have a minus sign here. For the sample, strong results were picked, then their nearest neighbours and some compounds at random.

Target: human ether-à-go-go-related gene (hERG) potassium channel (human, UniProt Q12809)
Experiment: primary screen, population patch clamp on CHO cells stably expressing hERG; higher = less effect of the substance
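Also: peak tail current of the secondary pulse compared with the same well before compound.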

Sequence of human ether-à-go-go-related gene (hERG) potassium channel (Q12809 whole entry, looked up): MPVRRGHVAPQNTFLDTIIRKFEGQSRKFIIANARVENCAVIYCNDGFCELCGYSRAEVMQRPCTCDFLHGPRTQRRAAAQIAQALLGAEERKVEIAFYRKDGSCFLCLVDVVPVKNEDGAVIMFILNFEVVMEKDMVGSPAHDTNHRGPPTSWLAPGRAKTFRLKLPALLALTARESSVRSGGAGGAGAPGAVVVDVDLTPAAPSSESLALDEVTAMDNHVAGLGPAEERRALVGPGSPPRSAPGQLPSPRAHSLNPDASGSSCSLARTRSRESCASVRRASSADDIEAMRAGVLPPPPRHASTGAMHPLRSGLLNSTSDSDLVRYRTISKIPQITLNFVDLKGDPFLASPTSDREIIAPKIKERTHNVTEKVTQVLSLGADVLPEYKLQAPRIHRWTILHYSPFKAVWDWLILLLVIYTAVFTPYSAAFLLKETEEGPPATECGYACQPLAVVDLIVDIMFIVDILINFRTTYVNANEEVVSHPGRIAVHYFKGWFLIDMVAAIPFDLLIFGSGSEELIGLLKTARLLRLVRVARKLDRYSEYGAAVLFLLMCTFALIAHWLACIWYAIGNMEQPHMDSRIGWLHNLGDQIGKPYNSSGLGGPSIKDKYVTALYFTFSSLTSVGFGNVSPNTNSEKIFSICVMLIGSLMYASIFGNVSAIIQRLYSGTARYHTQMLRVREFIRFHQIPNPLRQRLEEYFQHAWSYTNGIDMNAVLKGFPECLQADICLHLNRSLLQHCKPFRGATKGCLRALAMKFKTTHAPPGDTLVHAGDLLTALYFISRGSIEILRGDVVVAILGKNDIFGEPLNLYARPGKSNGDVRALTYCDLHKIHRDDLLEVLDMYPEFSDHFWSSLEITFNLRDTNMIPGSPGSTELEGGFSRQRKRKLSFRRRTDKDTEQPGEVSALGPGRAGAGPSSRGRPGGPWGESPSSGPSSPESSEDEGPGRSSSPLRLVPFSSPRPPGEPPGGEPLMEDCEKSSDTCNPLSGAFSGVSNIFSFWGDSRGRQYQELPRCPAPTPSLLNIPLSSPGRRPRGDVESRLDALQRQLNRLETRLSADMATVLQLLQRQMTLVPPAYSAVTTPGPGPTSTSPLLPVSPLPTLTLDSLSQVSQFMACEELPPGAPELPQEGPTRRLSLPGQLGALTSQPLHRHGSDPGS

Row | SMILES | hERG current change (%, negative = inhibition) at 10uM [%]
1 | COc1ccc(C2Nc3ccccc3C(=O)N2Cc2ccccc2)cc1Cn1nnc2ccccc21 (stereo not drawn) | -25.1
2 | CCn1cc(SCC(=O)N2CCc3ccccc32)c2ccccc21 | -1.74
3 | OCC1(CCOc2ccccc2)CCN(Cc2cn[nH]c2-c2ccccc2)CC1 | -74.4
4 | N/C(=N\OC(=O)CCC1CCCC1)c1cccc([N+](=O)[O-])c1 | -70.4
5 | Cc1ccc(-c2cn(-c3ccccc3)c3[n+]2CCCS3)cc1.[Br-] | -29.1
6 | COC(=O)c1ccc(CN2CCCC(C(=O)Nc3cccc(-n4cnnn4)c3)C2)cc1 (stereo not drawn) | -47.7
7 | N#Cc1ccc(CN2CCN(C(=O)c3ccccc3)CC2)c(Cl)c1 | -33.2
8 | Cc1csc(NC(=O)CSc2nnc3ncccn23)n1 | -14.3
9 | CCOc1ccccc1OCC(=O)NCCc1ccc(S(N)(=O)=O)cc1 | 10.9
10 | Cc1nonc1OCCNc1ccc([N+](=O)[O-])cc1[N+](=O)[O-] | -54.7
11 | COc1ccc2ccccc2c1C1CC(=O)N2CN(C)CSC2=C1C#N (stereo not drawn) | 12.7
12 | COc1ccc(CCN(C)Cc2nc(Cc3ccc(OC)c(OC)c3)no2)cc1OC | 0.332
13 | CCN(CC)S(=O)(=O)c1ccc(-c2nnc(SCc3nnc(-c4ccc(C)cc4)o3)n2CC)cc1 | -55.2
14 | COc1ccccc1OCCCCN1CCC(C)CC1 | -16
15 | Cc1ccc(C(=O)NCCN2CCOCC2)c(Cl)c1 | 5.79
16 | COc1ccccc1N1CCN(C2CCCN(C(=O)CCn3cncn3)C2)CC1 (stereo not drawn) | 13
17 | CC(=O)Nc1ccc(Nc2nc(-c3c(C)nc4ccccn34)cs2)cc1 | 18.4
18 | O=C(NCCc1ccc(F)cc1)Nc1ccc([N+](=O)[O-])cc1 | -12
19 | C=CCNc1nc(NCc2ccccc2)c(C#N)c2c1CN(C)CC2 | -68.1
20 | O=c1ccc(-c2ccc(S(=O)(=O)NCC3CCN(Cc4ccccc4F)CC3)s2)n[nH]1 | -32.6
21 | COc1ccc(S(=O)(=O)N2CCCN(CC(=O)Nc3ccc(OC)c(Cl)c3)CC2)cc1 | -33.3
22 | Cc1cc(=O)[nH]c(SCc2cccc3cccnc23)n1 | 13.3
23 | O=C(c1ccccc1)c1ccc2c(c1)OCCOCCOCCO2 | -3.96

Row | SMILES | hERG current change (%, negative = inhibition) at 10uM [%]
24 | CCN(CC)CCNc1nc2c(c(=O)[nH]c(=O)n2C)n1CC(O)COc1ccc(Cl)cc1Cl (stereo not drawn) | -70.2
25 | COc1cc(/C(C)=N/N2CCN(Cc3ccc(C)cc3)CC2)ccc1O | -44.3
26 | Cc1ccc(C(=O)Nc2ccc3c4c(cccc24)CC3)cc1[N+](=O)[O-] | -1.54
27 | COc1ccc(CN(C#N)c2nc(C)cc(C)n2)cc1 | 14.1
28 | Cc1cccc(CN2CCC(CNC(=O)CSc3cc(=O)n(C)c4cc(Cl)ccc34)CC2)c1 | -69.7
29 | Cc1cc(OC(C)C)c2c(-c3ccccc3)cc(=O)oc2c1 | 16.2
30 | Cl.O=C(CNCCO)N1CCc2ccccc21 | -5.27
31 | O=C(O)C(=O)O.OCCNCCCOc1ccc(Cl)cc1Br | -54.9
32 | O=C(CN(Cc1ccco1)C(=O)CNS(=O)(=O)c1ccc(F)cc1)NCc1ccccc1 | -28.4
33 | Cc1cccc(OCCCCNCc2ccccc2)c1.O=C(O)C(=O)O | -38.1
34 | CN(CCOc1ccc(Br)cc1)CC(O)COc1ccc(C#N)cc1 (stereo not drawn) | -16.3
35 | COc1ccc(-c2nnc3n2CCCCC3)cc1 | 19.9
36 | CC(=O)c1ccc(OCC(O)CN2CC(C)OC(C)C2)cc1.Cl (stereo not drawn) | 8.19
37 | Cc1c(C(=O)Nc2ccncc2)sc2nc(-c3ccc(F)cc3)cn12 | -8.24
38 | CCCCNC(=O)c1cccc(S(=O)(=O)N2CC3(C)CC2CC(C)(C)C3)c1 (stereo not drawn) | -26.7
39 | CCCc1cc(-n2cnc3ccccc32)n2c(nc3ccccc32)c1C#N | -50.1
40 | CS(=O)(=O)N(CC(=O)N1CCOCC1)c1cccc([N+](=O)[O-])c1 | 6.28
41 | O=C(NCc1c(O)ccc2ccccc12)c1ccccc1 | 12
42 | COc1ccc(C(CC(=O)c2ccccc2)S(=O)(=O)c2ccc(C)cc2)cc1 (stereo not drawn) | 12.8
43 | CCN1CCN(CCCNC(=O)C2CCN(c3nnc(-n4cccc4)s3)CC2)CC1 | -3.56
44 | O=C(NCCC(=O)N(CCc1ccccc1)Cc1ccccc1)c1ccc(Br)cc1 | -44.9
45 | COc1ccc2c(c1)C(=O)N(Cc1ccccc1)C(=O)C2(C)C | 6.19
